This is part of a sample that, as a whole, favours compounds with a hit. Of some 83,000 tested, about 20% had one in any assay.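 Single-concentration screen, 48 h exposure, 96-well plates. Endpoint: percent growth. Below 10 = active.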 Values without a mark were called inactive. Calls of active or inactive are those of the source.
How the values were obtained:
Assay in all cases: NCI-60 one-dose screen, 48 h (100 = growth as untreated, 0 = no growth, -100 = all killed)
Conditions in all cases: 10 µM unless noted
NCI-H23 lung = test system: NCI-H23 lung
NCI-H226 lung = test system: NCI-H226 lung
NCI-H322M lung = test system: NCI-H322M lung
HOP-62 NSCLC = test system: HOP-62 NSCLC
NCI-H460 lung = test system: NCI-H460 lung
HOP-92 NSCLC = test system: HOP-92 NSCLC
NCI-H522 lung = test system: NCI-H522 lung
A549/ATCC NSCLC = test system: A549/ATCC NSCLC
786-0 renal = test system: 786-0 renal
COLO 205 colon = test system: COLO 205 colon

SMILES	growth (NCI-H23 lung)	growth (NCI-H226 lung)	growth (NCI-H322M lung)	growth (HOP-62 NSCLC)	growth (NCI-H460 lung)	growth (HOP-92 NSCLC)	growth (NCI-H522 lung)	growth (A549/ATCC NSCLC)	growth (786-0 renal)	growth (COLO 205 colon)
C#Cc1ccccc1NC(=O)c1sc2nc3c(cc2c1N)CCCCCC3	53.5%	83.4%	82.7%	76.8%	33.4%	67.6%	72.1%	51.4%	17%	47.4%
Cc1cccc(C)c1NCc1nnc(-c2ccc(O)cc2)o1	91.1%	95.5%	98.9%	111%	96.9%	88.3%	97.1%	104%	102%	97.3%
CCCCn1c(=O)c(/C=C/C(=O)/C=C/c2ccc(OC)cc2)cc2cc(Cl)ccc21	48.6%	70%	72.7%	102%	20.7%	102%	56.3%	51.1%	28.4%	88.3%
CCOc1ccccc1C(=O)/C=C/c1cc2ccccc2[nH]c1=O	-55.2% (active)	8.19% (active)	-2.24% (active)	-33.5% (active)	-4.96% (active)	0.541% (active)	-38.6% (active)	16.8%	-21.7% (active)	-50.8% (active)
Cc1nnc(/N=C2\NC(=O)/C(=C/c3ccsc3)S2)s1	89.8%	96%	92.2%	80.8%	67.5%	96.6%	78.1%	100%	94.6%	92.2%
COc1c(O)cc2oc3cc(O[C@@H]4OC(C)[C@@H](O)[C@H](O)C4O)c(CC=C(C)C)c(O)c3c(=O)c2c1CC=C(C)C (stereo not given in full)	89.4%	90.1%	107%	110%	90.5%	89.2%	68.5%	80%	101%	114%
CC(=O)c1cnc(-c2ccccc2)nc1CBr	87.7%	92.1%	102%	94.3%	98.2%	58.7%	-23.4% (active)	99%	86.3%	36.9%
C=CCn1c(CN2CCN(c3cc4c(cc3F)c(=O)c(C(=O)O)cn4C3CC3)CC2)n[nH]c1=S	104%	110%	88.6%	99.8%	108%	104%	87.9%	101%	95.6%	102%
N#Cc1ccc(Oc2ccc3ccc(=O)oc3c2)cc1	101%	102%	111%	102%	103%	67%	105%	109%	95.5%	102%
CCC[S@@](=O)c1ccc2nc(NC(=O)OC)[nH]c2c1	93.3%	85.6%	96%	66.2%	99.5%	84%	59.9%	65.7%	91.6%	96.4%
O=C(CSC(=S)N1CCCCC1)Nc1ccccc1	97.4%	94.5%	101%	100%	104%	99.6%	82.3%	87.9%	97%	112%
Cc1c(O)c(=O)ccn1-c1nc2ccccc2s1	102%	92.5%	88%	87.3%	99.3%	98.4%	75.4%	92.5%	84.6%	96.4%
COc1ccc(N(C)c2nc(Cl)nc3ccn(C)c23)cc1	27%	30.3%	49%	17.7%	2.4% (active)	5.65% (active)	-36% (active)	10.7%	12.6%	-71.1% (active)
CCCCCCCc1n(Cc2ccc3ccccc3c2)c2ccccc2[n+]1Cc1ccc2ccccc2c1	-76.9% (active)	-70.8% (active)	-86% (active)	-70.6% (active)	-73% (active)	-84.4% (active)	-81.1% (active)	-77.5% (active)	-65.1% (active)	-75.8% (active)
Cc1cc(C)c(NC(=O)c2sc3nc4c(cc3c2N)CCCCCC4)c(C)c1	81.1%	75.6%	99.7%	45.6%	46.2%	51.3%	4.69% (active)	53.2%	48.7%	81.5%
COc1cc(C(=O)Nc2cc(O)c(C/C=C(\C)CCC=C(C)C)c(O)c2)cc2c1O[C@]1(C)CC[C@@H](O)C(C)(C)[C@H]1C2	27.8%	40.5%	48.2%	8.47% (active)	12.4%	-2.91% (active)	18.8%	11.9%	-6.12% (active)	-22.2% (active)
COC(=O)c1nc(-c2ccccc2)oc1S(=O)(=O)n1nc(C)cc1N	92.1%	110%	91.8%	97%	96.9%	49.5%	-25.8% (active)	94.9%	80.6%	-63.9% (active)
Nc1c(C(=O)Nc2cccc3ccccc23)sc2nc3c(cc12)CCCCC3	44.8%	72.7%	51.3%	38.9%	9.6% (active)	63.2%	0.413% (active)	19.3%	30.5%	2.61% (active)
COc1cc(C2=NN(C=O)C(c3cccc(Nc4ccnc5cc(C(F)(F)F)ccc45)c3)C2)cc(OC)c1OC (stereo not given)	59.9%	64.3%	66.2%	70.1%	44%	29.1%	53.1%	49%	63.3%	56.8%
COc1cc(NC(=O)COc2cc(C)nc3ccc(OC)cc23)cc(OC)c1	86.9%	87.1%	94%	91.3%	95%	94.1%	75%	87%	97.1%	69.4%
COc1ccc(-c2cc(C(=O)N3N=C(c4ccc(N)cc4)CC3c3ccc(OC)cc3)c3cc(OC)ccc3n2)cc1 (stereo not given)	48.6%	94.9%	93.3%	60.1%	85.4%	56%	29.5%	76.6%	18.9%	96.3%
CN(C)CSc1nc2ccccc2s1	92.9%	95.1%	94.8%	88%	109%	78.7%	91.5%	101%	95.4%	91.6%
C=C1C(=O)O[C@H]2[C@H]1CC/C(COC(=O)n1ccnc1)=C\CC[C@@]1(C)O[C@@H]21	91.1%	92.4%	113%	92.5%	104%	94.4%	31.9%	93%	102%	64.6%
O=c1[nH]c2ccccc2cc1-c1nc2ccncc2[nH]1	85%	79.6%	110%	101%	62.4%	64.3%	90.7%	90.4%	88.6%	83.3%
Cc1nc2sc(C(=O)Nc3ccccc3Cl)c(N)c2cc1C(C)O (stereo not given)	93.5%	93.1%	91.1%	75.8%	98.8%	83.3%	74%	75.6%	84.8%	60.2%
O=C(O)c1cn(C2CC2)c2cc(N3CCN(Cc4nnc(Nc5ccccc5)o4)CC3)c(F)cc2c1=O	105%	108%	93.5%	99.8%	104%	104%	92.7%	98.3%	94.9%	104%

— PubChem BioAssay (NCI)
